# BAP1 inh: blocks human BAP1 ubiquitin-AMC hydrolysis; Q92560; recombinant BAP1, Ub-AMC hydrolysis fluorescence kinetic; stronger effect = lower value; calls only at 20 µM; 72,000 compounds, 0.48% hits; AID 436;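 active means activity remaining at or below 50% of control, provided the compound also passes the data quality filters; inactive means the rest, including low values that fail the filters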;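 further: 100% = DMSO wells rate and 0% = substrate alone blank rate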
# DAT uptake mod: modulates human dopamine transporter uptake under cocaine | Q01959 | LLC-PK1 hDAT cells, [14C]-dopamine uptake with cocaine IC80; actives deviate in either direction | B-score at 10 µM | 110,000 compounds, 1.3% hits | AID 449768;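 active means Z score or B-score, a plate-position-corrected score, falls beyond the plate's 99.7% confidence bounds, in either direction; inactive means both scores lie inside the 99.7% bounds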;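 further: scored against the spread of the other compound wells on the same plate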
# Target sequence (Q01959 whole entry, looked up): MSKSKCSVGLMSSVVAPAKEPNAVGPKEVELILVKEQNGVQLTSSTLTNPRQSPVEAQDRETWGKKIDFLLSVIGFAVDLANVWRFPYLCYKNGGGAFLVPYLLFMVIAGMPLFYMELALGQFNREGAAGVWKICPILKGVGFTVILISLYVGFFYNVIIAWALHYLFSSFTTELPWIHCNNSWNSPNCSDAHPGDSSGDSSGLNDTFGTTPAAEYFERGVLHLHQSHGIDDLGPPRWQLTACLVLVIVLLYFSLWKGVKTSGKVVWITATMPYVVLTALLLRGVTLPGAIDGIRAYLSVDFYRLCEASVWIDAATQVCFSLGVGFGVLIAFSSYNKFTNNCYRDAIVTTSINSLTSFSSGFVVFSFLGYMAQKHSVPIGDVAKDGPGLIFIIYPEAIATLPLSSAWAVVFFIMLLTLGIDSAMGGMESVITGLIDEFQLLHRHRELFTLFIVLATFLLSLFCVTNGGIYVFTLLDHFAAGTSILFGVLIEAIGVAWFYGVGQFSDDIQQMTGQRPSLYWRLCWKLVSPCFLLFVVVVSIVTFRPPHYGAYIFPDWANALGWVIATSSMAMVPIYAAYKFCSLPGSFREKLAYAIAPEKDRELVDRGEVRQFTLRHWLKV
# D1 allo mod: D1 dopamine receptor (human) allosteric modulation; B-score at 10 µM; HEK293 D1, CRE-luciferase, dopamine EC30 potentiation; actives deviate in either direction; 58,000 compounds, 5.9% hits; P21728;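 active means luminescence count or its row- and column-corrected plate score outside the 99.7% band of the plate's sample wells, on either side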
# D1 PAM confirm: D1 receptor (human) allosteric modulation, confirmed | shares compounds with D1 allo mod | 2,200 compounds, 88% hits | HEK293 D1 CRE-luciferase, dopamine EC30 potentiation; stronger effect = higher value | luminescence at 10 µM | AID 642;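 active means luminescence in either of two replicates above the same-plate mean plus 3 SD of the low-dose dopamine control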
# D1 ag no DA: activates D1 CRE-luciferase signal without dopamine present; 1,900 compounds, 0.8% hits; HEK293 D1 CRE-luciferase, luminescence, no dopamine; stronger effect = higher value; shares compounds with D1 allo mod; luminescence at 10 µM; in the data active means luminescence above about 3900
# Isoprot counter: isoproterenol response counter-screen activity for D1 modulators | HEK293 D1 CRE-luciferase, isoproterenol EC30 counter-screen; stronger effect = higher value | AID 647 | 2,200 compounds, 63% hits | luminescence at 10 µM | shares compounds with D1 allo mod;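 active means luminescence in either replicate above plate mean of wells with a partly effective reference agonist dose plus 3 SD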;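 further: isoproterenol raises cAMP through native beta-adrenoceptor Gs so signal bypasses D1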
# * = called active by the depositor; i = inactive; . = no result shown. Many of the other results were omitted from the sample, so hits are more common in it than they were.
SMILES,BAP1 inh,DAT uptake mod,D1 allo mod,D1 PAM confirm,D1 ag no DA,Isoprot counter
CC(C)OC(=O)CSc1nc2cccnc2n1-c1ccc(F)cc1,.,0.68,.,.,.,.
CCn1c(=O)cc(C(=O)OC)sc1=Nc1ccc(F)c(F)c1,i,0.59,11*,23240*,1624,5172*
COCC(=O)n1nc(NCc2ccc(OC)cc2)nc1NCc1ccc(OC)cc1,i,0.53,1.5,.,.,.
C#CCN(C#N)c1nc(NCC)nc(NC(C)C)n1,i,-0.74,17*,18300*,1652,5752*
CCOC(=O)c1ccc(CC(=O)c2ccc(O)cc2O)o1,.,-0.73,.,.,.,.
O=C(OCCN1C(=O)c2cccc([N+](=O)[O-])c2C1=O)C1CCCCC1,i,.,.,.,.,.
O=C(Nc1ccc(-c2nc3cc(NC(=O)C4CCCCC4)ccc3o2)cc1)C1CCCCC1,i,.,.,.,.,.
Cc1ccc(-n2ncc(C#N)c2/N=C/N2CCN(C)CC2)cc1,i,0.23,0.00058,.,.,.
CCOc1nc(NCCc2ccc(OC)c(OC)c2)nc(NC(C)(C)CO)n1,i,0.015,3.2*,9808*,1608,3376
CSc1ccccc1NC(=O)c1onc(C)c1Cl,i,-0.33,1.6*,7308*,1580,2948
CCOC(=O)c1c(NC(=O)CSc2nnc(Cc3ccccc3)o2)sc(C(C)=O)c1C,.,-0.66,.,.,.,.
CCOC(=O)C1=C(c2ccccc2)NC(=O)NC1c1ccccc1OC (centres undefined),i,.,.,.,.,.
COC(=O)c1ccc(OCC(=O)c2ccc(O)cc2O)cc1,i,-0.28,-0.45,.,.,.
COc1ccc(C2=NOC(C(=O)NCc3cccs3)C2)cc1 (centres undefined),.,-0.84,.,.,.,.
CCCC[n+]1c(C)sc2ccccc21,i,.,.,.,.,.
OC1CCCN(c2c3c(nc4cc(-c5cccc(Cl)c5)nn24)CCC3)C1 (centres undefined),.,1.7,3.3*,16460*,1624,5776*
COc1ccccc1-n1c(=O)[nH]c2c(C(N)=O)nc(CC(C)C)nc21,i,-0.48,5.9*,9424*,1520,3044
O=[N+]([O-])c1ccc2c(c1)S(=O)(=O)N=C2N1CCCCC1,i,.,.,.,.,.
CCCCOc1ccc(S(=O)(=O)NC(=O)NCc2ccc(OCCC)cc2)cc1,.,0.7,.,.,.,.
Cc1ccc(NC(=O)COc2ccc([N+](=O)[O-])cc2)c(Br)c1,i,.,.,.,.,.
CCOC(=O)C1CCN(C(=O)c2sc3nc(C)nc(N4CCC(C)CC4)c3c2C)CC1,.,1.5,.,.,.,.
O=c1c2cc(Cl)ccc2[nH]c(=S)n1Cc1ccco1,i,-0.25,2.8*,9744*,1436,2816
CC(=O)c1c(C)nc(-c2ccccc2)nc1NC(=O)C(C)C,.,-1.1,.,.,.,.
Cc1ccc(C2C(C#N)=C(N)Oc3n[nH]c(-c4cccs4)c32)s1 (centres undefined),i,0.37,4.6*,13468*,1676,3792
CC(C)NC(=O)COc1cccc(Cl)c1,i,.,.,.,.,.
SMILES,BAP1 inh,DAT uptake mod,D1 allo mod,D1 PAM confirm,D1 ag no DA,Isoprot counter
CCC1C(=O)C(C)(C)C(=O)OC1c1cccc([N+](=O)[O-])c1 (centres undefined),i,.,.,.,.,.
COc1ccc2nc(C)c3c(c2c1)OC(C)C3 (centres undefined),i,-0.096,-1.9,.,.,.
COc1ccc(CCN(Cc2cc3cc(C)ccc3[nH]c2=O)C(=O)N2CCCC2)cc1OC,i,0.77,9.1*,13088*,1584,3456*
CCOc1cc(-c2cc(-c3ccc(N)cc3)nc(N)c2C#N)ccc1O,i,-0.71,8.6*,19856*,1656,11240*
COc1nc(NCCC2=CCCCC2)nc(OC)n1,i,-0.3,7.2*,8312*,1712,2828*
COc1cc(C(=O)N2CCN(c3cc(Cl)ccc3Cl)CC2)cc(OC)c1OC,i,-0.011,6.5*,10496*,1588,4396*
CCC(=O)Nc1c2c(nn1-c1ccc(OC)cc1)CS(=O)C2 (centres undefined),i,-1.2,-0.63,.,.,.
O=c1[nH]c2cc3c(cc2cc1C(c1nnnn1C1CCCC1)N1CCSCC1)OCCO3 (centres undefined),.,.,6.9*,10448*,1784,2992
Clc1cc(-n2nc(-c3ccccc3)cc2-c2ccccc2)ncn1,i,.,.,.,.,.
COc1ccc(-c2noc(COc3ccc(C)c(C)c3)n2)cc1OC,i,0.29,4.5*,9288*,.,3352*
Nc1nc(CN2CCN(c3ccccc3)CC2)nc(N2CCCc3ccccc32)n1,i,0.09,4*,8864*,1484,3120
Cc1ccc2[nH]c(=O)c(CN(Cc3ccc4c(c3)OCO4)Cc3nnnn3C3CCCC3)cc2c1,.,.,-0.053,.,.,.
CC1N=C2c3ccccc3N=C(SCc3cc(=O)n4cc(Cl)ccc4n3)N2C1=O (centres undefined),i,0.55,4.2*,10900*,1568,3512*
O=C(NCCc1ccccc1)C1CCN(S(=O)(=O)c2cccc3nonc23)CC1,i,-0.15,-0.62,.,.,.
CCc1nn(CCCC(=O)N2CCc3ccccc3C2)c(=O)c2cc3occc3n12,i,0.79,2.9*,10688*,1800,3100
Cc1ccc(C(=O)NCCN2C3=NC[C@H](Cc4ccc(O)cc4)N3C[C@H]2Cc2ccc(O)cc2)cc1Br,.,0.43,.,.,.,.
CCCOc1ccccc1NC(=O)c1ccc(N)cc1,i,0.67,3*,7556*,1560,3068
C1=C(CCNC2=NCCCCC2)CCCC1,i,-0.68,0.058,.,.,.
O=C(NCc1ccco1)c1cccnc1-c1nc2ccccc2s1,i,.,5.9*,11260*,1740,3708*
O=C(CN(C(=O)CSc1nnc(COc2ccccc2)o1)c1ccc(F)cc1)NC1CCCC1,i,1.2,0.85,.,.,.
CCn1ncc(C2=NOC(C(=O)Nc3ccc(C)cc3)C2)c1C (centres undefined),.,0.25,.,.,.,.
O=C(Nc1ccc(-c2nc3ncccc3o2)cc1)c1ccc(-c2ccc(F)cc2)o1,i,.,.,.,.,.
COCCn1c(SCC(=O)Nc2ncc(C)s2)nc2sc3c(c2c1=O)CCC3,i,0.44,0.54,.,.,.
Cc1cc2nnc(SCc3ccccc3F)n2c2ccccc12,i,.,.,.,.,.
COc1ccc(NC(=O)c2ccc(N3C(=O)c4ccc([N+](=O)[O-])cc4C3=O)cc2)cc1,i,.,.,.,.,.
COC(=O)c1cccc(S(=O)(=O)N2CCC(NC(=O)NC34CC5CC(CC(C5)C3)C4)CC2)c1,.,-0.38,4.6*,11624*,1536,2832

# Source: PubChem BioAssay
